Source: PubChem (National Center for Advancing Translational Sciences (NCATS))
This is a sample that favours compounds with a hit; in the whole collection about 21% have one here.
CHX counter: counter-screen hit for Shiga toxin inhibitors, cycloheximide. cell reporter, cycloheximide protein synthesis inhibition counterscreen. max response, %. 300,000 tested, 12% active; in the data active = max response mostly above about 13%, no sharp cut-off; inactive = mostly below about 14%; also: read at 38.3 µM for the half of the compounds with a filed dose; 0% is about no effect
AMA1-RON2 inh: disrupts binding of P. falciparum AMA1 to RON2; AlphaScreen AMA1-biotinylated RON2 peptide binding; Potency, µM (titrated, usually from 58.2 µM), without a hit: top-dose activity change, negative = inhibition, most hits filed as inhibitors; 360,000 tested, 0.2% active;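 also: potency is read from the fitted curve at half-maximal effect; 0% = vehicle wells and -100% = peptide control; nearly all actives have a fitted effect of over 45% in size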
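AMA1 (3D7) with his tag at 25 nM final met compounds first, then biotinylated RON2 peptide at 25 nM; detection used donor plus acceptor beads, 10 µg/mL apiece, read by AlphaScreen after 30 min at room temperature.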
Shiga inhibitor: Shiga toxin inhibition; AID 2315; 290,000 tested, 9.2% active; Vero cells, Shiga toxin protein synthesis inhibition reporter; inhibition, % at 38.7 µM; in the data active = inhibition mostly above about 28%, no sharp cut-off; inactive = mostly below about 43%; also: 0% is about no effect
Pf growth 96h: P. falciparum growth inhibition at 96 hours. P. falciparum luciferase reporter growth, 96 h. Potency, µM (doses to about 28.7 µM), inactives show at the top dose activity change, negative = inhibition, actives largely listed as inhibitors. 320,000 tested, 6.9% active. AID 504834; also: potency is read from the fitted curve at half-maximal effect; % is scaled to controls: 0 for no effect and ±100 for the full control effect
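Cell-based qHTS: luciferase-tagged P. falciparum in erythrocytes (2% hematocrit, 0.05% parasitemia final) incubated with compounds for 96 hours, 37 C, 5% CO2; luciferase detection reagent then added and luminescence measured.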
Pf growth 48h: P. falciparum growth inhibition at 48 hours (one generation); 310,000 tested, 5.9% active; P. falciparum luciferase growth in erythrocytes, 48 h; Potency, µM (doses to about 28.7 µM), for the others: at the highest dose activity change, negative = inhibition, hits mostly inhibitors; AID 504832; also: potency is read from the fitted curve at half-maximal effect; % is scaled to controls: 0 for no effect and ±100 for the full control effect
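First compound was added to culture medium, then infected red cells at 0.1% parasitemia and 2% hematocrit (final). After incubation at 37 C under 5% CO2, luciferase detection reagent was dispensed and light output recorded.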
HCV inh: blocks hepatitis C virus; Huh7.5.1 HCVcc-Cre infection, luciferase reporter, 44 h; 340,000 tested, 3.4% active; Potency, µM (top dose mostly 41.8 µM), for the others: at the highest dose activity change, negative = inhibition, most hits filed as inhibitors; also: potency is read from the fitted curve at half-maximal effect; % is scaled to controls: 0 for no effect and ±100 for the full control effect
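Infectious HCV cell culture screen: compound-treated cells (1,000/well, pre-plated 4 h) are infected with HCVcc-Cre at roughly 0.5 moi and grown 44 h. Infection is quantified by luciferase signal after 15 min substrate incubation at room temperature.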
* = called active by the depositor; ? = inconclusive; . = no result given; [ ] = dose if it differs, or a comment. Unless noted, calls follow the shape of the dose curve; as a rule, active = well fitted curve in the direction sought with a large enough effect; inconclusive = small, poorly fitted or top-dose-only effect, or another doubt; inactive = no such curve, though single readings can be large; an effect the other way counts as inactive or inconclusive.

SMILES	CHX counter	AMA1-RON2 inh	Shiga inhibitor	Pf growth 96h	Pf growth 48h	HCV inh
CCCCC[C@@H]1[C@H]2[C@H]3C(=O)N(c4ccccc4)C(=O)[C@H]3CC(=O)[C@H]2[C@H](c2ccccc2)N1S(=O)(=O)c1ccc(C)cc1	.	17%	.	.	.	.
CN(C)c1ccc(/C=N/NC(=O)c2ccc3c(c2)OCO3)cc1	39*	-1%	91*	214%	41%	-3%
CN1CCN(C(=O)/C=C/c2c(F)cccc2Cl)CC1	19*	-16%	11	37%	0%	6%
CCN(CC)CCCNC1=C(Cl)C(=O)c2ccccc2C1=O	2	-14%	30	?	?	3.2µM*
Cn1c(NCc2ccco2)nc2c1c(=O)n(Cc1ccc(Cl)cc1)c(=O)n2C	2	29%	32	76%	9.3µM*	?
Cc1ccc2cccc(OCCOCCOc3ccccc3Br)c2n1	2	-6%	10	-23%	34%	?
COc1cccc(/C=N/NC(=O)CNC(=O)C(c2ccccc2)c2ccccc2)c1O	38*	54%	71*	?	?	?
CCN(CC)S(=O)(=O)c1cccc(C(=O)Oc2cccc(NC(=O)c3cccs3)c2)c1	25*	-13%	-5	24%	22%	1%
CCn1cc(CN2CCCC(C(=O)Nc3ccc(-c4nc5ccccc5[nH]4)cc3)C2)c(C)n1 (configuration not stated)	26*	-12%	34	26%	2.1µM*	-18%
Oc1ccccc1-c1nnc(-c2ccc(C(F)(F)F)cc2)o1	35*	142%	20	11%	50%	?
Cc1ccc2nc3c(c(C(=O)OCC(=O)NC4CCS(=O)(=O)C4)c2c1)CCCC3 (configuration not stated)	-5	-3%	-4	?	-18%	?
Cc1ccc(C)c(N2CCN(C(=O)C3CCCN(c4ncnc5c4nc4n5CCCCC4)C3)CC2)c1 (configuration not stated)	9	-12%	-5	?	9.3µM*	-16%
CC(C)(C)NC(=O)CC1C[C@H](C(=O)N2CCCCC2)[C@@]2(C)c3[nH]c4ccccc4c3CCN2C1=O (some centres not stated)	.	8%	.	.	.	52%
CCCNC(=O)N[C@H]1C=C[C@H](CC(=O)OC)O[C@@H]1CO	.	3%	.	.	.	.
CC1CC(C)(C)CC2(C1)NC(=O)N(CC(=O)Nc1cc([N+](=O)[O-])ccc1F)C2=O (configuration not stated)	.	-8%	.	1%	?	-18%
COc1ccc(-c2csc(C(NC(C)=O)c3cccc(F)c3)n2)cc1 (configuration not stated)	.	17%	.	.	.	.
Nc1ccc(NC(=O)NC2CCCCC2)cc1[N+](=O)[O-]	33*	1%	65*	136%	131%	-27%
CC(C)c1ccc(/C=C2\SC(=O)N(CC(=O)NC3C=CS(=O)(=O)C3)C2=O)cc1 (configuration not stated)	12*	-5%	27	?	?	-6%
COc1ccc(-c2cc(C(=O)NCC(c3ccccc3)N(C)C)c3ccccc3n2)cc1OC (configuration not stated)	-5	-3%	-1	9.3µM*	10µM*	?
O=S(=O)(c1ccccc1F)N1CCN(CCc2ccccc2)CC1	1	-14%	5	32%	0%	?
CCN(CC)C(=O)c1ccc2nc3ccccc3nc2c1	30*	7%	65*	64%	60%	-5%
COc1cc2c(cc1OC)CN(C(=O)CN1CCN(S(=O)(=O)c3ccccc3Br)CC1)CC2	17*	-9%	69*	11%	?	?
CC(C)CCn1c(N2CCN(Cc3ccccc3)CC2)nc2c1c(=O)[nH]c(=O)n2C	-2	.	28	?	?	0%
CCN(C(=O)CSc1ncccc1C(=O)Oc1cccc([N+](=O)[O-])c1)c1cccc(C)c1	-4	-10%	-2	-5%	-5%	-2%
COC(=O)C1=C(C)N(Cc2ccccc2)C(=NCc2ccco2)N[C@H]1c1ccc(Br)cc1	-5	.	-5	.	.	.
SMILES	CHX counter	AMA1-RON2 inh	Shiga inhibitor	Pf growth 96h	Pf growth 48h	HCV inh
O=C(NCCN1CCOCC1)c1cc(-c2ccccc2)nc2ccccc12	.	-5%	.	.	.	.
O=C(c1cccs1)N1CCCC(c2nc3c(nnn3Cc3cccc(Cl)c3)c(=O)[nH]2)C1 (configuration not stated)	-4	-1%	4	9%	?	23%
Cc1cc(C)n2nc(C)c(-c3ccccc3)c2n1	.	15%	.	.	.	-29%
CN1OC[C@@H]2CN(Cc3ccccc3)[C@H](c3ccc(-n4ccnc4)cc3)C[C@@H]21	.	0%	.	.	.	.
C[N+](C)(CCOc1ccccc1)Cc1ccccc1 (tested in a mixture with another compound)	-2	-2%	1	41%	10µM*	.
COc1cc(/C=N/NC(=O)c2nonc2N)cc(OC)c1OC	32*	30%	87*	-4%	12%	9%
Cc1c(Cc2ccccc2)c(=O)oc2cc(OCC(=O)N3CCC(C(N)=O)CC3)ccc12	-2	7%	10	?	?	?
Cc1ccc(C(=O)NCc2ccc3c(c2)CCO3)cc1C	22*	-1%	57*	41%	26%	-16%
O=C(CN1C(=O)CCSc2ccc(S(=O)(=O)N3CCCC3)cc21)Nc1ccccc1	5	0%	6	2%	16%	5%
CCN1CCn2c3c(c4cc(C)ccc42)CCCC31 (configuration not stated)	25*	-5%	40	55%	8.3µM*	?
Cc1nc(-n2[nH]c3c(c2=O)CCCC3)[nH]c(=O)c1Cc1ccccc1	2	11%	7	?	?	7.1µM*
Cc1ccc(CCNC(=O)CCS(=O)(=O)c2ccc3c(c2)oc(=O)n3C)cc1	-11	-1%	-8	?	-2%	2%
Cn1nc2c3ccccc3n(Cc3ccccc3)c2nc1=S	41*	23%	121*	-23%	15%	4%
O=C(CSCc1ccccc1F)NCc1ccccc1	44*	-1%	72	-23%	253%	9%
Cc1ccc(S(=O)(=O)NCc2ccco2)cc1C	9	-5%	40	23%[5.75 µM]	36%	14%
O=C(CNC(=O)c1ccco1)NCC(=O)OCc1ccc(Cl)cc1Cl	-4	1%	10	0%	5%	19%
